Data on 40 sequences can be found in the supplement of paper PMC6555819.

In this test the test system is VDR:RXRa (NR concentration 270 nM, RXRa partner concentration 90 nM). In words: PBM binding z-score (relative to random genomic background probes); higher = stronger binding; sequences stand for … in GC…GCGATTGACAGCGTAGAATGAAGG
On the procedure:
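Protein-binding microarray (Agilent 4x180K custom design, double-stranded 60-nt probes: 5' GC cap, 34-nt variable region, 24-nt constant primer region; full probe sequence given). Purified or IVT nuclear receptor:RXRα heterodimers (3:1 NR:RXRα, mostly 270:90 nM) or homodimers were incubated for 1 h in PBS with 2% milk and no ligand, then detected with Alexa488 antibodies. Fluorescence from o1-orientation probes (~5 replicates averaged) was converted to z-scores against 500 random hg19 background probes. Variable regions are seed direct-repeat (DR0–DR5) sites, all their single-nucleotide variants and half-site ablations.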
In the case of TAGCCTAGGTCAGATCGGACCAGTATACGCTATA, the PBM binding z-score was found to be 0.34.

ACATGTAGGTTAGCTGGGGTCATTCAGACTAGGC displayed a PBM binding z-score of 6.43.

In turn, AGAATGAGGTTAATAAGATCAGGGAATTGCGGTC returned a PBM binding z-score of 2.02.

In the case of GGAACGAGGGCATCCGAGTTGATAGCATGGCGAT, the PBM binding z-score was found to be 3.18.

As to TAGCCTAGGTCATTGGGCCAGTATTGTACGCATC, the PBM binding z-score is 2.26.

Sequence CGTCGAAGTTCAAGGTAACGTAACAGAAAGCAGC yielded a PBM binding z-score of 2.09.

The sequence ATCGAAAAGTCGAGGTGAGTATAGAGAAAGGGAA displayed a PBM binding z-score of -0.237.

Turning to CCTCGGAGGCCAGAAGGTCAGAGCTGTCCGCTTT, the PBM binding z-score is 0.72.

On to TCATATAAGTAAACAGGTGAAAGTCCGTAAGTTA, for which the PBM binding z-score was found to be 1.28.

Consider GCTATTAGTTGGAAGGGCAACCGAATGATTCTCG, for which the PBM binding z-score was -0.223.

The sequence CGGCCAAGGTCAGCAGGTCAGTGAAAGCGACGTG returned a PBM binding z-score of 3.8.

As for TCTTGTAGATCTAGCAGGTTAAGAAAGCCTGAGT, the PBM binding z-score was determined as 0.391.

Consider CCTATTGGGCCATTCAGAGGTCATTGATCATATG, for which the PBM binding z-score was found to be 3.98.

On to CGACCAAGGTGAACAAGGTCGTTGATTACTATTC, for which the PBM binding z-score turned out to be 6.02.

For AGTCAAAGTTCATCTAGTTAACGTAAGATATGCT, the PBM binding z-score turned out to be 4.86.

As to CATACTGGGCCAAGGTCATTGATCAGTCAAAGCA, the PBM binding z-score was 3.48.

CGTCCAAGGTCAATGCTAGGTCAGAGAAAGCATT yielded a PBM binding z-score of 4.76.

ACTAGCAGGCCAATTTTGGGTCACTCAAACAAAG: the PBM binding z-score turned out to be 0.456.

In turn, ATCGAAAGGTCGAGGTGAGTACAGAGAAAGGGAA registered a PBM binding z-score of 4.25.

For the sequence GCGACTGGGGCAAAGCAGGTTACGATAAGGTTGG, the PBM binding z-score came out at 0.0646.

As to CCGATTGGGGCAAGGTTACCATAACGCACAGCCA, the PBM binding z-score worked out at 0.0829.

Take AGAATGAGGTTAAGATCAAGGAAACAGAATACAT: the PBM binding z-score turned out to be 1.09.

ACTAGCAGGCCAAGTTTGGGTCACTCAGACAAAG had a PBM binding z-score of 0.43.

With CAAACTAGGTCAAGGTCACAGTCGGTTTGTGCCA, the PBM binding z-score came to 5.06.

In the case of AGAAAGAGGTTACCAAAGATCAGGGAAACGCTTG, the PBM binding z-score is 1.3.

On to GGAACGAGGGCACTCGAGTTGATAGCATGGCGAT, for which the PBM binding z-score is 2.64.

GCTCGGAGGACAATGTCAGAGCTTTGTCCGTAGA gave a PBM binding z-score of -0.573.

On to AAGACAGGGTCACTAGGCCAGAGTAGGTACGAAT, for which the PBM binding z-score was found to be 3.9.

In the case of AGTCAAAGTTCATCTAGGTACCGTAAGATATGCT, the PBM binding z-score turned out to be 4.98.

GCTGACAGGTGAAACGCAGGTAACTCAGGGTGGC came in with a PBM binding z-score of -0.355.

Sequence ACTCGGAGGACAAAGGTCAGAGTTACGCCAGTGA yielded a PBM binding z-score of 3.42.

GCTTACGGGTCAAAGCTTATAGCATGAATAGAAT: the PBM binding z-score stood at 3.36.

ATATGTAGGTTACATCTGGGTCATTCAGGCTATG: the PBM binding z-score amounted to 3.04.

In turn, AGAACGAGGGCACTCTGAGTTGATAGCAGAGTAG registered a PBM binding z-score of 1.88.

The sequence TCTAGTTTGTCAAAGGTCACACACTCGAAATGCG yielded a PBM binding z-score of 5.12.

CCTGCTAGGTCATGGTCAGCTACTCTACAGTATG had a PBM binding z-score of 1.46.

CGAACTAGGTCAGAACAGGACAGTGATGGATGAT: the PBM binding z-score amounted to 0.651.

CAAACTAGGTCACAGAGGTCACAGTCCGTGCGTA registered a PBM binding z-score of 7.66.

The sequence CCTAGTTGGTCATGGTCACACACGCTATAGGTAC returned a PBM binding z-score of 0.655.

Turning to CCTACTGGGCCATCAGGTCATAGATATCAACGTT, the PBM binding z-score is 1.25.
